Sampled rows, rich in hits. Any-hit rate of the full collection: about 2%.
mIDH1 inhibitor = inhibitors of human mutant IDH1 R132H; O75874; Potency, µM (titrated, usually from 76.6 µM), without a hit: at the highest dose activity change, negative = inhibition, hits mostly inhibitors; AID 602179; 390,000 compounds, 0.093% hits; IDH1-R132H enzyme, NADPH consumption, diaphorase/resazurin fluorescence; note: potency is the fitted concentration of half-maximal effect; % is set by controls: 0 for no effect and ±100 for the full control effect; nearly all actives have a fitted effect of over 65% in size
Target sequence (O75874 whole entry R132H, stated change not applied): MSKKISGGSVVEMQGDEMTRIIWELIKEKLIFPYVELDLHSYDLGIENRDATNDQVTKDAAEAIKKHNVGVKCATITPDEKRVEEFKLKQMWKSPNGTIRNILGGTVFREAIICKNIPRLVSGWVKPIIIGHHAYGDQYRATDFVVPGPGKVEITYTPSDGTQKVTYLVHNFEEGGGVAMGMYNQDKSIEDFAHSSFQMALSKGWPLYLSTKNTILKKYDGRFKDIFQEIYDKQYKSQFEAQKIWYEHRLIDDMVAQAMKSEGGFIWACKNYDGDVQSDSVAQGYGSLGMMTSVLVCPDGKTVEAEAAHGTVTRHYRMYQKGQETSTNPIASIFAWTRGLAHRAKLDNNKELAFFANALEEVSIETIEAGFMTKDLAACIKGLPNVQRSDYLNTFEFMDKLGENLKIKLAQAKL
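IDH1-R132H (0.5 ug/mL dispensed) in pH 7.5 Tris buffer was preincubated 30 min with compound, then given a substrate mix of 0.016 mM NADPH and 2 mM alpha-KG for 80 min at room temperature; remaining NADPH was read by diaphorase/resazurin fluorescence.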
TDP43 rescue = TDP-43 toxicity inhibition in yeast; AID 652104; Potency, µM (highest dose often 46.1 µM), without a hit: top-dose growth rescue (activation), hits mostly activators; TDP-43 expressing yeast growth rescue, BacTiter-Glo, 24 h; 410,000 compounds, 1.8% hits; note: potency is the fitted concentration of half-maximal effect; % of control where 0% means no effect; nearly all actives have a fitted effect of over 50% in size
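Galactose-induced TDP-43 yeast, OD600=0.02, compound pinned; 24 hr, 30 deg C; BacTiter-Glo luminescence for growth. Inhibitors of TDP-43 toxicity read as activators.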
FUS yeast rescue = suppressors of FUS proteinopathy in yeast | Potency, µM (series often up to 76.6 µM), hits mostly activators | S. cerevisiae FUS-expressing, growth rescue, OD600, 24 h | AID 1347120 | 390,000 compounds, 0.24% hits;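 note: potency is the fitted concentration of half-maximal effect; plate controls were DMSO vehicle for no effect and reference control for full effect; nearly all actives have a fitted effect of over 55% in size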
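Toxicity suppression screen in FUS-yeast. Cells induced with 2% galactose, starting OD 0.005, treated 24hr at 30C with compounds at multiple final concentrations; growth by OD600.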
LDHA inh = LDHA (human) enzyme inhibition; activity change, % (values are at about 110 or 230 µM); AID 1347041; purified LDHA, NADH/diaphorase-resazurin fluorescence; stronger effect = lower value; 480,000 compounds, 0.15% hits; in the data active = activity change below about -30%; inconclusive = mostly about -25% to -30%;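 note: plate controls were DMSO wells for no effect and wells without enzyme for full effect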
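Resorufin fluorescence (ex540/em590), read at 0 and 20 min after diaphorase/resazurin addition, reports the NADH left after a 5 min room-temperature reaction of 2 nM human LDH5 with 0.06 mM NADH and 0.2 mM pyruvate.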
Abeta rescue = A-beta toxicity reversal in yeast; yeast expressing A-beta42, growth rescue, OD600, 48 h; response scale: 0% DMSO, 100% iron-clioquinol control; Potency, µM (top dose mostly 46.1 µM), actives largely listed as activators; 410,000 compounds, 0.063% hits; note: potency is the fitted concentration of half-maximal effect; nearly all actives have a fitted effect of over 55% in size
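Yeast A-beta toxicity model in growth medium with pinned compounds, 48 h at 30 C; growth read as absorbance at 600 nm. Normalized to FeCl3/clioquinol equimolar mix (positive) and DMSO (negative).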
aSyn yeast inh = inhibitors of alpha-synuclein toxicity in yeast | 370,000 compounds, 0.14% hits | Potency, µM (titrated, usually from 46.1 µM), inactives show at the top dose growth rescue (activation), usual class: activators | Yeast expressing alpha-synuclein, growth rescue, BacTiter-Glo, 24 h; note: potency is the fitted concentration of half-maximal effect; % of control where 0% means no effect; nearly all actives have a fitted effect of over 65% in size
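Screening used galactose-induced yeast with toxic alpha-synuclein levels, exposed to compound for 24 hr at 30 deg C. Cell growth, read with BacTiter-Glo luminescence, gave the measured signal.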
The depositor's hits bear a star; ! = a repeat was not active; [ ] = dose if it differs, or a comment. Unless noted, calls come from the whole dose curve; as a rule, active = well fitted curve in the direction sought with a large enough effect; inconclusive = small, poorly fitted or top-dose-only effect, or another doubt; inactive = no such curve, though single readings can be large; an effect the other way counts as inactive or inconclusive.

Screening COc1ccc(C(O)c2nc(/C=C/c3ccc(C(F)(F)F)cc3)cs2)cc1 (configuration not stated) returned TDP43 rescue inconclusive, FUS yeast rescue inactive, LDHA inh -2, Abeta rescue inactive and aSyn yeast inh inconclusive.
NC(=S)NNC(=S)NCc1ccccc1 was read as LDHA inh 2.
`O=C(c1c[nH]c(C(=O)C(Cl)(Cl)Cl)c1)c1ccc(F)cc1Cl` gave mIDH1 inhibitor -15%, TDP43 rescue 8.9µM*, FUS yeast rescue inactive, LDHA inh -4, Abeta rescue inactive and aSyn yeast inh -2%.
For CCOc1ccccc1N(C(=O)c1snc(C(N)=O)c1N)C(CC)C(=O)NC1CCCC1 (configuration not stated) the results were mIDH1 inhibitor 26%, TDP43 rescue -16%, FUS yeast rescue inactive, LDHA inh 0, Abeta rescue inactive and aSyn yeast inh 2%.
Screening O=C(NCc1cccnc1)/C(=C/c1ccccc1)NC(=O)c1ccccc1 returned mIDH1 inhibitor 5%, TDP43 rescue 13%, FUS yeast rescue inactive, LDHA inh -5, Abeta rescue inactive and aSyn yeast inh 0%.
`Cn1c(CO)c(-c2ccccc2)c2cc([N+](=O)[O-])ccc21` gave mIDH1 inhibitor 1%, TDP43 rescue 14µM*, FUS yeast rescue inactive, LDHA inh -1, Abeta rescue inactive and aSyn yeast inh -5%.
`O=C(/C=C/c1ccccc1OCc1cccnc1)c1ccc(O)cc1` gave LDHA inh 1.
`COc1cc(OC)c(OC)cc1/C=C/C(=O)c1sc(-c2ccc(O)cc2)nc1C` gave LDHA inh 49.
For CCc1ccc(NC2CC(=O)N(CCc3ccc(OC)c(OC)c3)C2=O)cc1 (configuration not stated) the results were mIDH1 inhibitor 2%, TDP43 rescue 18µM*, FUS yeast rescue inactive, LDHA inh -2, Abeta rescue inactive and aSyn yeast inh -6%.
Cc1cccc(C(=O)OCc2cc(=O)n3ccsc3n2)c1 was read as mIDH1 inhibitor 1%, TDP43 rescue 18µM*, FUS yeast rescue inactive, LDHA inh -2 and Abeta rescue inactive.
`NC(=O)c1nsc(C(=O)N(c2ccccc2)C(C(=O)NC2CCCC2)c2ccc3ncccc3c2)c1N` (configuration not stated) gave mIDH1 inhibitor -12%, TDP43 rescue 13%, FUS yeast rescue inactive, LDHA inh -1, Abeta rescue inactive and aSyn yeast inh -1%.
`CCc1nnc2n1N=C(c1ccc(Cl)cc1)CS2` gave mIDH1 inhibitor 9%, TDP43 rescue inconclusive, FUS yeast rescue inactive, LDHA inh -7, Abeta rescue inactive and aSyn yeast inh -3%.
For COc1ccc2c(c1)N=C(c1[nH]c3ccccc3c1CCN1C(=O)c3ccccc3C1=O)[C@]2(O)CCN1C(=O)c2ccccc2C1=O the results were FUS yeast rescue 18µM*.
`O=C(O)C1CCCN(C(=O)c2cccc(C(F)(F)F)c2)C1` (configuration not stated) gave LDHA inh 8.
`Cc1ccc(NC(=O)CC2SC(=O)N(c3ccccc3)C2=O)cc1` (configuration not stated) gave mIDH1 inhibitor 12%, TDP43 rescue 20µM*, FUS yeast rescue inactive, LDHA inh -7, Abeta rescue inactive and aSyn yeast inh 5%.
For N#CCOc1nc(N2CCOCC2)nc(N2CCOCC2)n1 the results were mIDH1 inhibitor 5%, TDP43 rescue -14%, FUS yeast rescue inactive, LDHA inh -31*!, Abeta rescue inactive and aSyn yeast inh -1%.
For CNc1cncc(-c2ccc(OC)c(OC)c2)n1 the results were TDP43 rescue -47%, FUS yeast rescue inactive, LDHA inh 4, Abeta rescue inactive and aSyn yeast inh 7.9µM*.
For Oc1ccc(N=Nc2ccc3c(c2)OCCO3)c2ncccc12 the results were mIDH1 inhibitor 5%, TDP43 rescue 22µM*, FUS yeast rescue inactive, LDHA inh 4, Abeta rescue inconclusive and aSyn yeast inh inconclusive.
COc1ccc(S(=O)(=O)Cc2ccc(C(=O)N3CCN(c4cccc(C)c4C)CC3)o2)cc1 was read as mIDH1 inhibitor 6%, TDP43 rescue 25µM*, FUS yeast rescue inactive, LDHA inh 3, Abeta rescue inactive and aSyn yeast inh 1%.
Cc1ccc(NC(=O)Cn2nc(N3CCN(c4ccccc4)CC3)ccc2=O)cc1F was read as mIDH1 inhibitor 13%, TDP43 rescue 18µM*, FUS yeast rescue inconclusive, LDHA inh 5 and Abeta rescue inactive.
COc1ccc(/C=C/C(=O)c2cc(F)ccc2OC(=O)c2ccc(OC)c(OC)c2)cc1OC was read as mIDH1 inhibitor 2%, TDP43 rescue inconclusive, FUS yeast rescue inconclusive, LDHA inh 3, Abeta rescue inactive and aSyn yeast inh 21%.
`c1coc(-c2cc3nc(NCc4ccc5c(c4)OCO5)ccn3n2)c1` gave TDP43 rescue 18µM*, FUS yeast rescue inactive, LDHA inh -2, Abeta rescue inactive and aSyn yeast inh 6%.
For Cc1cccc(NC(=O)N2CCC(c3nc4ccccc4o3)CC2)c1 the results were mIDH1 inhibitor 10%, TDP43 rescue 0%, FUS yeast rescue inactive, LDHA inh -6, Abeta rescue inactive and aSyn yeast inh 5%.
`Cc1ccc(S(=O)(=O)Nc2cccc3cccnc23)cc1` gave mIDH1 inhibitor -4%, TDP43 rescue 35µM*, FUS yeast rescue inactive, LDHA inh -2, Abeta rescue inactive and aSyn yeast inh inconclusive.
Screening O=C(CCNS(=O)(=O)c1ccccc1)OCc1ccc([N+](=O)[O-])cc1 returned mIDH1 inhibitor -4%, TDP43 rescue 29%, FUS yeast rescue inactive, LDHA inh 0, Abeta rescue inactive and aSyn yeast inh 1%.
Screening COc1ccc(NC(=O)c2nn(C)c3c2CCc2sccc2-3)cc1OC returned LDHA inh 7.
For Cc1c(C(=O)OCc2ccccc2)sc(=S)n1-c1ccc(Cl)cc1 the results were LDHA inh 0.
Screening Cn1cnc2c1c(=O)n(Cc1cccc(Br)c1)c(=O)n2C returned mIDH1 inhibitor 0%, TDP43 rescue inconclusive, FUS yeast rescue inactive, LDHA inh -1, Abeta rescue inactive and aSyn yeast inh inconclusive.
Cc1[nH]c2ccccc2c1C(c1ccc(Cl)cc1)c1c(C)[nH]c2ccccc12 was read as LDHA inh 7.
For CC1(C)CCC(=NNC(N)=S)CC1 the results were mIDH1 inhibitor 4%, TDP43 rescue -16%, LDHA inh -5, Abeta rescue inactive and aSyn yeast inh 1%.
